Data: PubChem BioAssay (EPA / NIEHS)
More than one record can exist for a structure, and the calls need not agree. Active and inactive are the calls of the source. Rule for the calls: active = hit-call score of the fitted dose curve at least 0.9, where 1 is the maximum; inactive = score below 0.9.

The molecules below were run on flavin-containing dimethylaniline monooxygenases 3 (FMO3), FMO3 (gene 2328) (assay: LTEA_HepaRG_FMO3: Life Technologies and Expression Analysis (LTEA) Assay for flavin-containing dimethylaniline monooxygenases 3 (FMO3) using HepaRG (AID 2283453;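 for AC50: FMO3 transcript by TaqMan qRT-PCR normalized to ACTB GAPDH and POLR2A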)). Conditions: mRNA level, 48 h; actives raise or lower the signal.
Protocol: LTEA_HepaRG is a cell based, multiplexed-readout assay that uses HepaRG, a human liver cell line, with measurements taken at 48 hours after chemical dosing on a 96-well plate.LTEA_HepaRG_FMO3 is one of 102 assay component(s) measured in the LTEA HepaRG cell culture assay. It is a marker of NR mediated metabolism.Data from the assay component LTEA_HepaRG_FMO3 was analyzed into 1 endpoint. This assay endpoint, LTEA_HepaRG_FMO3, was analyzed with bidirectional fitting relative to DMSO as the negative control and baseline of activity. Using a type of inducible reporter, measures of mRNA induction for gain or loss-of-signal activity can be used to understand regulation of transcription factor activity. To generalize the intended target to other relatable targets, this assay endpoint is annotated to the oxidoreductase intended target family, where the subfamily is […].
A total of 1060 chemcials from the ToxCast library were tested in eight-point concentration-response experiments. Cell culture and cytotoxicity assays were conducted at Thermo Fisher Scientific's Custom Services facility (Madison, WI). A single lot of human HepaRG cells (Thermo Fisher Scientific, Frederick, MD) was used for the cell culture experiments. 96-well format collagen type I coated plates of human HepaRG cells were prepared using established methods. Briefly, cryopreserved HepaRG cells were thawed, plated at a density of approximately 100,000 cells/well in HepaRG Thaw, Plate, and General Purpose media (HPRG770, Thermo Fisher Scientific), and incubated for 48 hours. 0.5% DMSO was selected as vehicle control to balance the requisite need of DMSO in HepaRG cultures to maintain differentiation (for example, baseline metabolism, proportions of hepatocytes vs. cholangiocytes), while enabling further hepatic receptor pathway activation (for example, PXR and CAR) in response to chemical exposure. 48 hours after plating, the culture medium was replaced with HepaRG Serum-Free Incudtion Media. Cells were exposed to each test chemical in duplicate and maintained in CO2 incubators for another 48 hours. Chemical plates were thawed to room temperature and 200x concentrations of treatment groups were prepared. 8-point conentration-reponse curves were made with the highest exposure at 100 uM, followed by half-log dilutions, all in 0.5% DMSO. Each test plate contained variouse controls, induction positive controls (1mM phenobarbital), cytotoxicity positive controls ([…] aflatoxin B1), vehicle controls (0.5% DMSO), and total lysis controls (0.5% DMSO). Cell morphology images were taken using an Essen IncuCyte FLR automated microscope, with six 96-well plates imaged in about 24 minutes. Images were captured and exported and JPEG files. Spent culture media was transfered to black-well plates for the LDH assay, and remaining media was sorted at -80 C for later use. Cells were treated with RLT buffer and frozen until shipped for gene expression analysis. Total RNA was isolated from the cell suspension in 75 uL of Buffer RLT (Qiagen, Germantown, MD 20874) by Quintiles/Expression Analysis (Durham, NC) using a custom isolation procedure. Total RNA from each plate well was transferred to a preamplification plate. Fluidigm's 96.96 Dynamic ArrayTM (Fluidigm, Amsterdam, the Netherlands) technology was used for gene expression analyses by quantitative reverse transcription polymerase chain reaction (qRT-PCR, performed by Quintiles/Expression Analysis, Durham, NC)89. Standard TaqManTM Assays (Applied Biosystems/ThermoFisher Scientific, Foster City, CA) were used to assess the expression of 93 genes selected based on their selectivity and sensitivity to important hepatic receptors known to be modulated by environmental chemicals; importance in human hepatocyte functionality; and hepatotoxicity. […]
With `CCC(=O)C(CC(C)N(C)C)(c1ccccc1)c1ccccc1` (configuration not stated) the AC50 was 46.7 µM (active). For `COc1cc(-c2ccc(N)c(OC)c2)ccc1N`, the AC50 was 72.6 µM (active) and the outcome was “inactive”. With `O=c1[nH]c(=O)[nH]c(=O)[nH]1` the outcome was “inactive”. For `CC(C)(C)c1cc(O)ccc1O`, the outcome was “inactive”. With `Cn1sc(Cl)cc1=O` the outcome was “inactive”. For `O=C(O)C(F)(F)C(F)(F)C(F)(F)C(F)(F)C(F)(F)C(F)(F)C(F)(F)C(F)(F)C(F)(F)C(F)(F)F`, the AC50 was 69.1 µM (active). `Oc1cccc2cccnc12` was tested, and the outcome was “inactive”. With `CCOP(=S)(OCC)Oc1nc(Cl)c(Cl)cc1Cl` the outcome was “inactive”. In the case of `C[C@]12CCC(=O)C[C@@H]1CC[C@@H]1[C@@H]2CC[C@]2(C)[C@@H](O)CC[C@@H]12`, the outcome is reported as “inactive”. For `CC(C)(c1ccccc1)c1ccc(O)c(C(C)(C)c2ccccc2)c1`, the AC50 was 78.2 µM (active). In the case of `CN(C)N=O`, the outcome is reported as “inactive”. `NC(=O)O` was tested, and the outcome was “inactive”. `Cc1ccccc1N` was tested, and the outcome was “inactive”. `CC12CC1(C)C(=O)N(c1cc(Cl)cc(Cl)c1)C2=O` (configuration not stated) was tested, and the outcome was “inactive”. `ClC1(Cl)C2(Cl)C3(Cl)C4(Cl)C(Cl)(Cl)C5(Cl)C3(Cl)C1(Cl)C5(Cl)C24Cl` (configuration not stated) was tested, and the outcome was “inactive”. `O=C1C2(Cl)C3(Cl)C4(Cl)C(Cl)(Cl)C5(Cl)C3(Cl)C1(Cl)C5(Cl)C24Cl` (configuration not stated) was tested, and the AC50 was 22.6 µM (active). With `ClCC(Cl)CCl` the outcome was “inactive”. With `CC(=O)[O][Hg][c]1ccccc1` the AC50 was 16.9 µM (active). In the case of `CCCCCCCCc1ccc(O)cc1`, the outcome is reported as “inactive”. For `C[C@@H]1C[C@@H]([C@H](O)CC2CC(=O)NC(=O)C2)C(=O)[C@@H](C)C1`, the AC50 was 25.9 µM (active). `C=CC(=O)OCCCCCC(C)C` was tested, and the outcome was “inactive”. In the case of `CCC(C)(C)c1ccc(O)c(C(C)(C)CC)c1`, the outcome is reported as “inactive”. For `CC(C)(OO)c1ccccc1`, the outcome was “inactive”. For `O=[N+]([O-])c1ccc(O)c([N+](=O)[O-])c1`, the AC50 was 15.3 µM (active). With `CCOP(=S)(OCC)SCSP(=S)(OCC)OCC` the outcome was “inactive”. For `O=C(O)C(Cl)(Cl)Cl`, the outcome was “inactive”. `O=C(O)C(F)(F)C(F)(F)C(F)(F)C(F)(F)C(F)(F)C(F)(F)F` was tested, and the outcome was “inactive”. For `CC(C)(C)CC(C)(C)c1ccc(O)cc1`, the outcome was “inactive”. With `O=C(Nc1ccc2[nH]ccc2c1)c1cc2cc(F)ccc2n1Cc1cccc(F)c1` the AC50 was 26.3 µM (active). In the case of `CCN1CCC2(CC1)COc1cc3c(cc12)N(C(=O)c1ccc(-c2ccc(-c4nnc(C)o4)cc2C)cc1)CC3`, the AC50 is reported as 13.8 µM (active). For `C=C(C)C(=O)[O][Sn]([CH2]CCC)([CH2]CCC)[CH2]CCC`, the AC50 was 74.9 µM (active).
